Screen size: about 340,000 compounds; about 1,700 (0.5%) were called active. For the sample, actives were picked, then their nearest neighbours and some compounds at random. Unmarked numbers belong to inactive results. Rule as the data show it: active = inhibition above about 40%; inactive = the rest.
These compounds were tested against Cysteine protease ATG4B (Homo sapiens) (UniProt Q9Y4P1) (assay: blockers of ATG4B cysteine protease activity – biochemical, fluorescence, uHTS, primary screen (AID 504462)). Conditions: ATG4B cleavage of LC3-PLA2, NBD-HPC fluorescence, 1 h; at 8.33 µM; stronger effect = higher value.
Cysteine protease ATG4B (Homo sapiens), sequence (Q9Y4P1 whole entry, looked up): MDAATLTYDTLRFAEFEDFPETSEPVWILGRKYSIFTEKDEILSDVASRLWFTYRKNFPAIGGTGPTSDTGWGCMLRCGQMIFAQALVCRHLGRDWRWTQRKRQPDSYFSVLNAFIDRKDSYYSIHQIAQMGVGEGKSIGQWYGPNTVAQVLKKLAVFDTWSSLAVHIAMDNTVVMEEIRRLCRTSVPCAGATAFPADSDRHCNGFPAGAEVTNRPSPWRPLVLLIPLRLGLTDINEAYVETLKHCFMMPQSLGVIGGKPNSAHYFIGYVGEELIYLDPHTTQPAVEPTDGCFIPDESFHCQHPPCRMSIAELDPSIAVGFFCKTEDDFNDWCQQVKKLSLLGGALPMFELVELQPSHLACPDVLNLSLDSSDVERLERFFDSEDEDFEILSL

| SMILES | inhibition |
| --- | --- |
| CN(C)c1cc(N)c2ccccc2n1 (tested in a mixture with another compound) | -6.07% |
| CCOC(=O)N/N=C/c1cn(Cc2ccccc2Cl)c2ccccc12 | 48% (active) |
| Cc1ccc(N2CC(C(=O)NCCS(=O)(=O)N3CCN(c4ccccc4)CC3)CC2=O)cc1 (configuration not stated) | -5.93% |
| O=C(C1CC1)N1CCN=C1SCc1ccc(Cl)cc1 | -5.2% |
| O=C(O)C(c1ccccc1)N1C(=O)/C(=C\c2ccc(-c3cccc(Cl)c3)o2)SC1=S (configuration not stated) | 59.4% (active) |
| CC(C)c1ccc2c(c1)c(SC(C)(C)C)c(CC(C)(C)C(=O)O)n2Cc1ccc(Cl)cc1 | 56.2% (active) |
| CCOc1ccc(CCNC(=O)COC(=O)CCS(=O)(=O)c2ccc(C)cc2)cc1OCC | -3.02% |
| CCc1cccc(C)c1N1C(=O)CN(Cc2ccccc2)C1=S | 88.4% (active) |
| COc1ccc(N(CC(=O)Nc2ccc(C)cc2C)S(=O)(=O)c2ccccc2[N+](=O)[O-])c(OC)c1 | -12.7% |
| NC(=O)Cn1cc(/C=N\NS(=O)(=O)c2ccccc2)c2ccccc21 | 3.11% |
| O=c1cc(CO)oc(C(Nc2cccc([N+](=O)[O-])c2)c2ccccn2)c1O (configuration not stated) | -12.1% |
| Cc1ccc(-n2c(SCC(=O)N/N=C/C=C/c3ccccc3[N+](=O)[O-])nc3ccccc3c2=O)cc1 | 54.4% (active) |
| CCc1ccc(C(CNc2nc(C(F)(F)F)nc3ccccc23)N(C)C)cc1 (configuration not stated) | 19.9% |
| Cc1ccc(-c2cc(C(=O)N3CCc4ccccc4C3)no2)cc1 | 40% (active) |
| COC(=O)c1c(NC(=O)CN(c2ccc(C)c(C)c2)S(C)(=O)=O)sc2c1CCCC2 | -3.55% |
| O=C(c1cc(-c2cccc(O)c2)on1)N1CCc2ccccc2C1 | 35.8% |
| O=C(N[C@@H](Cc1c[nH]c2ccccc12)C(=O)O)OCC1c2ccccc2-c2ccccc21 | 61.3% (active) |
| Cc1cc([N+](=O)[O-])nn1CCCC(=O)Nc1cccnc1Cl | -6.6% |
| O=C(Nc1ccccc1Cc1ccccc1)c1ccc2c(c1)SC1=NS(=O)(=O)CCN12 | -8.36% |

| SMILES | inhibition |
| --- | --- |
| CC(C)(C)c1ccc(Oc2ccc(N)cc2)cc1 | 7.75% |
| Cc1nc(SCC(=O)N2CC(=O)Nc3ccccc32)c2c(C)c(C)sc2n1 | 26.7% |
| O=C(Nc1nnc(SCc2c(Cl)cccc2Cl)s1)c1cccc([N+](=O)[O-])c1 | 7.45% |
| Cc1ccc(Nc2cc(=O)n(C3CCCCC3)c(=O)[nH]2)cc1C | 49.4% (active) |
| O=C(N/N=C\C1CC=CCC1)c1ccc(Br)o1 (configuration not stated) | -3.72% |
| COC(=O)Cc1ccc(NC(=S)NCc2ccccc2)cc1 | 8.5% |
| Cc1nc2ccccc2c(C(=O)O)c1-c1ccccn1 | -2.51% |
| NS(=O)(=O)c1ccc(NC(=S)Nc2ccc(Br)c(Cl)c2)cc1 | 1.95% |
| Cc1cccc(C)c1N1C(=O)CN(Cc2ccccc2)C1=S | 82.4% (active) |
| COc1ccc(-n2nc3c(c2NC(=O)c2ccc(N4C(=O)CCC4=O)cc2)CSC3)cc1 | 1.88% |
| CCN1CCCC1CNC(=O)Cn1cnc2ccc(S(=O)(=O)N3CCC(C)CC3)cc2c1=O (configuration not stated) | -2.67% |
| Cn1cccc1/C=C1\SC(=S)N(NC(=O)c2ccc(Cl)cc2)C1=O | 11.7% |
| O=C(Nc1ccn(CCCNCc2ccc3[nH]ccc3c2)c(=O)n1)OCc1ccccc1 | -8.68% |
| O=C(CC1C(=O)NCCN1CC(c1ccccc1)c1ccccc1)NCC1CCOCC1 (configuration not stated) | 5.98% |
| Cc1nc(SCC(=O)N2CCc3ccccc3C2)c2c(C)c(C)sc2n1 | 71.6% (active) |
| O=C(NCCS(=O)(=O)c1ccc(Br)cc1)c1ccccc1Cl | 4.71% |
| CCCCn1c(N)c(N(CCC(C)C)C(=O)CC2OC(=O)c3ccccc32)c(=O)[nH]c1=O (configuration not stated) | -0.15% |
| Cc1ccc(CNC(=O)c2cccnc2Cl)cc1 | -10.1% |
| CCOC(=O)CCCNC(=O)COC(=O)c1cc(Br)c(Br)s1 | -7.58% |

| SMILES | inhibition |
| --- | --- |
| O=C(COCc1cc(-c2ccc3c(c2)OCO3)on1)N1CCN(c2cccc(Cl)c2)CC1 | 5.35% |
| CCOC(=O)c1cnn(Cc2ccccc2Cl)c1N | -5.17% |
| COc1ccc(-n2cnnc2SCC(=O)Nc2cccc([N+](=O)[O-])c2)cc1 | -7.34% |
| NS(=O)(=O)c1ccc(CCNc2nc(C(F)(F)F)nc3ccccc23)cc1 | -2.12% |
| COc1ccc(NC(=O)C(CC(C)C)NS(=O)(=O)c2ccc3c(c2)CCN3C(C)=O)cc1OC (configuration not stated) | -5.12% |
| CCN(CC)S(=O)(=O)c1ccc2c3c(cccc13)C(=O)S2 | -12.5% |
| COC(=O)[C@H](Cc1ccccc1)NC(=O)[C@@H]1C[C@H]1[C@@H](NC(=O)OCc1ccccc1)c1ccccc1 | 3.57% |
| C[C@@H]1ON(C)[C@H]2C[C@H]3c4cc(N5CCN(C)CC5)ccc4CCN3C(=O)[C@@H]12 | -6.52% |
| Cn1cc(Cl)c(C(=O)NNC(=S)Nc2cccc(Cl)c2)n1 | -0.09% |
| COc1ccc(OC)c2c(N)c(C#N)c(C(F)(F)C(F)(F)F)nc12 | 3.2% |
| O=C(C1CCN(S(=O)(=O)Cc2ccccc2)CC1)N1CCCc2ccccc21 | 13.8% |
| CCN1C[C@@H]2[C@@H]3C(=O)N(Cc4ccccc4)C(=O)[C@@H]3[C@](C)(C1=O)N2C(=O)c1ccc(C(C)(C)C)cc1 | -18.2% |
| FC(F)(F)Oc1ccc(NC(=S)NCc2ccccc2)cc1 | 40.2% (active) |
| CCOC(=O)C1=C(C)N(C[C@@H]2CC[C@@H](Cc3ccc(-c4ccccc4)cc3)O2)C(=O)NC1c1ccc([N+](=O)[O-])cc1 (some centres not stated) | 1.26% |
| CC(C)Cc1ccc(C(C)C(=N)N)cc1 (configuration not stated) | 8.66% |
| CC(C(=O)NCCc1ccc(S(N)(=O)=O)cc1)N1C(=O)CC(C)(C)Sc2ccccc21 (configuration not stated) | 1.71% |
| O=C1CSC(=S)N1/N=C/c1ccc(O)c([N+](=O)[O-])c1 | 74.7% (active) |
| CCNC(=S)Nc1cccc(Cl)c1C | -7.76% |
| CS(=O)(=O)Nc1ccc(C(=O)N2CCCC2)cc1 | -2.74% |

Source: PubChem BioAssay AID504462 (Sanford-Burnham Center for Chemical Genomics, 2011)
